For 39 compounds, Potency results are on record in PubChem BioAssay (NCATS).

Records with an inconclusive call do not appear. A call without a number means that no potency is given here. Activity calls are given as the source filed them. The call rests on the fitted dose curve.

For the test, the target named is Nucleoprotein (Lymphocytic choriomeningitis virus (strain Armstrong)) (UniProt P09992). Description: qHTS for Inhibitors of the Functional Ribonucleoprotein Complex (vRNP) of Lymphocytic Choriomeningitis Arenaviruses (LCMV): LCMV Primary Screen - GLuc reporter signal (AID 1347086). Further: nearly all actives have a fitted effect of over 70% in size. Particulars: LCMV minigenome vRNP cell assay, Gaussia luciferase reporter; series mostly up to 57.5 µM.
Sequence of Nucleoprotein (Lymphocytic choriomeningitis virus (strain Armstrong)) (P09992 whole entry, looked up): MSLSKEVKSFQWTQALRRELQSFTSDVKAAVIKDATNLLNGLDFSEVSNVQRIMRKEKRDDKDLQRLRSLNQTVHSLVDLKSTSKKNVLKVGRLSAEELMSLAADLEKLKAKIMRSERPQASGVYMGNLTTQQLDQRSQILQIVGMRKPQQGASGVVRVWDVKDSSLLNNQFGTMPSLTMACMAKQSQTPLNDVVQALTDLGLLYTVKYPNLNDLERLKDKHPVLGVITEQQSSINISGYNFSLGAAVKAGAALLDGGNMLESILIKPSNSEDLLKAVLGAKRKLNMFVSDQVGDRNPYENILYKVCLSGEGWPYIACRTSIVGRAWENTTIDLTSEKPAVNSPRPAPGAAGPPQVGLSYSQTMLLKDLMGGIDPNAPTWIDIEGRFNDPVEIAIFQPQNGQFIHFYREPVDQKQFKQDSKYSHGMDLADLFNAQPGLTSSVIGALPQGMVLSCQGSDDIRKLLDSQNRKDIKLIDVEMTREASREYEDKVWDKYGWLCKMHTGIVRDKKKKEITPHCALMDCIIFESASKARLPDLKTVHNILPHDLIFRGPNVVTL
For the compound `CCCCCCCCCCCCCCCC(=O)O`, the Potency result is “inactive”. The same measure for `CCOC(=O)c1ccc(O)cc1`: “inactive”; for `COc1cc(O)cc(O)c1`: “inactive”; for `CC(C)=CCC/C(C)=C/CO`: “inactive”.

As to `CC1CCN(CCCC(=O)c2ccc(F)cc2)CC1`, the Potency result was “inactive”. The same measure for `O=C(Oc1ccccc1)c1ccccc1O`: “inactive”; for `O=C(O)c1[nH]n(-c2ccc(S(=O)(=O)O)cc2)c(=O)c1N=Nc1ccc(S(=O)(=O)O)cc1`: “inactive”. The same measure for `Nc1ccn([C@@H]2O[C@H](CO)[C@@H](O)C2O)c(=O)n1` (some centres undefined): “inactive”; for `Cn1c(=O)c2c(ncn2CC(=O)O)n(C)c1=O`: “inactive”; for `CC(=O)N[C@@H](CC(C)C)C(=O)O`: “inactive”. The same measure for `CCN(CC)CCNC(=O)COc1ccc(OC)cc1`: “inactive”; for `COc1ccc(Cc2cnc(N)nc2N)cc1OC`: “inactive”.

Regarding `Nc1ncnc(Nc2ccccc2)n1`, the Potency result was “inactive”.

For the compound `NCCCNCCSP(=O)(O)O`, the Potency result is “inactive”.

In the case of `COc1cc(OC)nc(O[C@H](C(=O)O)C(OC)(c2ccccc2)c2ccccc2)n1`, the Potency result was “inactive”. `O=C1O[C@H](CO)[C@@H](O)[C@H](O)[C@H]1O`: the Potency result is “inactive”. The same measure for `CCOC(=O)/C=C(C)/C=C/C=C(C)/C=C/c1c(C)cc(OC)c(C)c1C`: “inactive”. The same measure for `CC(=O)[C@H]1CC[C@H]2[C@@H]3C[C@H](C)C4=CC(=O)CC[C@]4(C)[C@H]3[C@@H](O)C[C@]12C`: “inactive”; for `COc1cc(C(=O)NC2CCCNC2)cc(OC)c1OC` (centres undefined): “inactive”; for `Cc1[nH]cnc1-c1ccc(Cl)cc1`: “inactive”. The same measure for `CC(C)OC(=O)OCOP(=O)(CO[C@H](C)Cn1cnc2c(N)ncnc21)OCOC(=O)OC(C)C`: “inactive”; for `CN1CCN(N)CC1`: “inactive”. Turning to `Cc1ccccc1N1CCN(CCc2nnc3n2CCCC3)CC1`, the Potency entry is “inactive”. The same measure for `CC(=O)Nc1c(I)cc(I)c(C(=O)O)c1I`: “inactive”; for `CCN(CC)CCNC(=O)c1cc(S(C)(=O)=O)ccc1OC`: “inactive”.

As for `NCCNCCNCCN`, the Potency entry was “inactive”. Turning to `CCCCCCCC(=O)[O-].CCCCCCCC(=O)[O-].[Zn+2]`, the Potency entry was “inactive”. Turning to `CCOC(=O)C1=C(C)NC(C)=C(C(=O)OC)C1c1cccc([N+](=O)[O-])c1` (centres undefined), the Potency entry is “inactive”. The same measure for `CC(=O)CC(c1ccccc1)c1c(O)c2ccccc2oc1=O` (centres undefined): “inactive”; for `CC(=O)Nc1ccc(/C=N/NC(N)=S)cc1`: “inactive”. The same measure for `NC(=O)NS(=O)(=O)c1ccc(N)cc1`: “inactive”; for `Cc1c[nH]c2ccccc12`: “inactive”. The same measure for `CC1COc2c(N3CCN(C)CC3)c(F)cc3c(=O)c(C(=O)O)cn1c23` (centres undefined): “inactive”. In the case of `CCCCCCCCCCCCCCCCOP(=O)([O-])OCC[N+](C)(C)C`, the Potency result is “inactive”. Regarding `Cc1nc([N+](=O)[O-])cn1-c1ccc([N+](=O)[O-])cc1`, the Potency entry is “inactive”. Turning to `O=C(Nc1ccc(Cl)c(Cl)c1)C1CC1`, the Potency entry was “inactive”. The same measure for `C[C@H]1O[C@@H](n2cc(F)c(=O)[nH]c2=O)[C@H](O)[C@@H]1O`: “inactive”; for `Cc1ccc2ccc(Cl)cc2n1`: “inactive”; for `O=P(O)(O)C(O)(Cn1ccnc1)P(=O)(O)O`: “inactive”.
